Measurements as given in PubChem BioAssay.
A number with no mark means an inactive call. The source made the active and inactive calls. Cut-off read from the data, not from the text of the source, unless noted: active = inhibition above about 25%; inactive = the rest.

How the values were obtained:
[1] = target: Nuclear receptor coactivator 3 (Homo sapiens) (UniProt Q9Y6Q9); assay: NCOA3 GAL4-fusion reporter inhibition – cell-based, luminescence, quadruplicate, confirmation (AID 588792;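 active = mean inhibition over 43.08%, the solvent-only control mean plus 3 SD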;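 note: 0% = DMSO treated cells and 100% = gossypol at 36 µM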); conditions: HEK293 GAL4-SRC3 luciferase reporter, at 3.6 µM, active compounds read high
[2] = tested on: transactivating tegument protein VP16 (Human herpesvirus 1), Gal4-VP16 luciferase reporter; assay: repression of VP16-driven luciferase reporter – cell-based, luminescence, high throughput, counter-screen for SRC3 inhibitor project (AID 588794; in the data active = inhibition above about 30%); conditions: mammalian cells, at 3.6 µM, active compounds read high
[3] = target: Nuclear receptor coactivator 1 (Homo sapiens) (UniProt Q15788); assay: NCOA1 GAL4-fusion reporter inhibition – cell-based, luminescence, quadruplicate, confirmation (AID 588820;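 active = mean inhibition above 46.68%, the untreated control wells mean plus 3 SD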;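 note: 0% = DMSO wells and 100% = gossypol 36 µM treated wells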); conditions: HEK293 GAL4-SRC1 luciferase reporter, at 3.6 µM, active compounds read high
[4] = repression of VP16-driven luciferase reporter – cell-based, luminescence, high throughput, counter-screen for SRC1 inhibitor project (AID 588824); conditions: cell-based VP16 transactivation luciferase luminescence; at 3.6 µM; active compounds read high

Chain of Nuclear receptor coactivator 1 (Homo sapiens) (Q15788 whole entry, looked up, the tested form may be a part): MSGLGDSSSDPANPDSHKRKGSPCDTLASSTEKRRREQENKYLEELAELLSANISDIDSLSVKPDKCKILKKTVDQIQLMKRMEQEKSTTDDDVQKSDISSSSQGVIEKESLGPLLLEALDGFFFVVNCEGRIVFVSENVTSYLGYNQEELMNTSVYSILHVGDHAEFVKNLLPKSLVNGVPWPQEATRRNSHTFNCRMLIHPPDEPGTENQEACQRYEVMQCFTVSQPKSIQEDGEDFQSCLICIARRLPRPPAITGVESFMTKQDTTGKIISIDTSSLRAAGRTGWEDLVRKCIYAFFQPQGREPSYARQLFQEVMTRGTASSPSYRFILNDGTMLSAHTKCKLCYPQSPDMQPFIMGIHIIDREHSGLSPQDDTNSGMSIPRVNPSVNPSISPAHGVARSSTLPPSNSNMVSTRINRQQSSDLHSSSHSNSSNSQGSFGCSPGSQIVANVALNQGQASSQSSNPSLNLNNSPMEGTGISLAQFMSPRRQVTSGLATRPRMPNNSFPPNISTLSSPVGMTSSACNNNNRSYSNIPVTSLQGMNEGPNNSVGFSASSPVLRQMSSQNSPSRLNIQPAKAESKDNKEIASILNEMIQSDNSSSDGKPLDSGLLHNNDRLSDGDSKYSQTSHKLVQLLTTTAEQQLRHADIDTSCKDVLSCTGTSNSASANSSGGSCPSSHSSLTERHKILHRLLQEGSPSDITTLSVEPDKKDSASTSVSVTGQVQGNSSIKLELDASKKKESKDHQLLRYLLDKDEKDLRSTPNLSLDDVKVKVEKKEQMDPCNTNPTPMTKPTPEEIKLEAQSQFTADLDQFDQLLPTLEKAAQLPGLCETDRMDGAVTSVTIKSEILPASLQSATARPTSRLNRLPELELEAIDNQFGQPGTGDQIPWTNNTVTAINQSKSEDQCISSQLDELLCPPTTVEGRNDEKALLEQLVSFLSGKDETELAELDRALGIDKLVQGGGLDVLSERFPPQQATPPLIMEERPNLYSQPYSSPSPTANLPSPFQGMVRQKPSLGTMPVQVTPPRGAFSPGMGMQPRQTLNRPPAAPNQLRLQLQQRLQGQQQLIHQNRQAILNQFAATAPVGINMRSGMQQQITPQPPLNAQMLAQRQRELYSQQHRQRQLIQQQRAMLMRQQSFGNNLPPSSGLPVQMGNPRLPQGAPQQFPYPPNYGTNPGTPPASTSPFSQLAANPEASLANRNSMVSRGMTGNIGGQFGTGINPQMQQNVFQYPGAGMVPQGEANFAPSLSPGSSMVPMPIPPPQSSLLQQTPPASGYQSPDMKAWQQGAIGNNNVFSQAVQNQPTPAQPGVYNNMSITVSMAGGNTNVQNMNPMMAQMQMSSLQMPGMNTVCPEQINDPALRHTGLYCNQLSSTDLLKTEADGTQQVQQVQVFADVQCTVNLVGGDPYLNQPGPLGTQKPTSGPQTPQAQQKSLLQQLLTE
Chain of Nuclear receptor coactivator 3 (Homo sapiens) (Q9Y6Q9 whole entry, looked up, the tested form may be a part): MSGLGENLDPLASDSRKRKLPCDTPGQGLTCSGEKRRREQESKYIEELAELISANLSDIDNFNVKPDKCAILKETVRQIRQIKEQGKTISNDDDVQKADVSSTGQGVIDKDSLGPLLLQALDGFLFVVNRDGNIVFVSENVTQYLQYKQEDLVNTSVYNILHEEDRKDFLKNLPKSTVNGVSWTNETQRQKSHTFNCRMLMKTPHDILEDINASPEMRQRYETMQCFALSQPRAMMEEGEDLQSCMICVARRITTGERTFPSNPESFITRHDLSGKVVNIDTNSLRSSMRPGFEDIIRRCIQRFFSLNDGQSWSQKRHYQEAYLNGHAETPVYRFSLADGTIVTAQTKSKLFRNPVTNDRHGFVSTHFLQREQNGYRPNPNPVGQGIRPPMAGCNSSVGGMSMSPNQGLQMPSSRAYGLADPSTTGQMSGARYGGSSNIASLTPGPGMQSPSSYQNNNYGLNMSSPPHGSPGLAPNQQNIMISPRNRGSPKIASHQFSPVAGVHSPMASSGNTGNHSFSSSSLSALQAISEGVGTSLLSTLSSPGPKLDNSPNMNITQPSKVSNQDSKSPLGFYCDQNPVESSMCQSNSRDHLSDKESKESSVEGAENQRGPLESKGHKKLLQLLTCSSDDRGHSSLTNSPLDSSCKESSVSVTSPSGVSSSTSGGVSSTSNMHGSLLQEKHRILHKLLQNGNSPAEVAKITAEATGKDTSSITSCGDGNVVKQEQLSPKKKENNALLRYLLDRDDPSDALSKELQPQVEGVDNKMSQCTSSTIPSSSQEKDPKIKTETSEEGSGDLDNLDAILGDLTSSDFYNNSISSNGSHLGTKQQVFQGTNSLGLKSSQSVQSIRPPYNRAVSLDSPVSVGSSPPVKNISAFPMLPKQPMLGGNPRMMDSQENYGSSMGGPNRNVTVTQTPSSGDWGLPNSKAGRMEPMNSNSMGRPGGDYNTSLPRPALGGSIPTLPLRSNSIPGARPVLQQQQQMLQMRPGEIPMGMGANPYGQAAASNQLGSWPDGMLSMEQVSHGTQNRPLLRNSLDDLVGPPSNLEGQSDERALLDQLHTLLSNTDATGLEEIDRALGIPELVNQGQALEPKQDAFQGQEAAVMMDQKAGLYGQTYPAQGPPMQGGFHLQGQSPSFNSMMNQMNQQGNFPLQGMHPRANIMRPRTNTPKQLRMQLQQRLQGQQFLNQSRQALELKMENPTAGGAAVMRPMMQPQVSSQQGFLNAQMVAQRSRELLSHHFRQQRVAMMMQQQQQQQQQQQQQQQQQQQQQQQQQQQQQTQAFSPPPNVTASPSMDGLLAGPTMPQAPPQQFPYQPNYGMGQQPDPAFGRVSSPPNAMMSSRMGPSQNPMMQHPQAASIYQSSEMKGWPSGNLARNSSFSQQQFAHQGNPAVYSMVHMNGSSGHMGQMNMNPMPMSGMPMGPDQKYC

SMILES	inhibition [1]	inhibition [2]	inhibition [3]	inhibition [4]
Nc1ncnc(NCc2ccccc2)c1[N+](=O)[O-]	38.8%	26.7%	38.1%	42.4% (active)
CCN(CC)c1ccc2cc(NC(=O)CCC(=O)O)c(=O)oc2c1	68.4% (active)	42.9% (active)	44.2%	39.2% (active)
NC(=S)N/N=C1\CCSc2ccc(Cl)cc21	39.3%	22.9%	6.53%	16.1%
CCOc1cc(/C=C2\CN(C)C/C(=C\c3ccc(O)c(OCC)c3)C2=O)ccc1O	56.2% (active)	60.4% (active)	-18.5%	75.6% (active)
COc1cccc(CN(C)C(=O)c2ccc(OCC(=O)Nc3cccc(C(F)(F)F)c3)c(OC)c2)c1	14.8%	34% (active)	6.82%	35.6% (active)
CCN(CC)S(=O)(=O)c1cccc(NC(=O)COC(=O)c2[nH]c(C)c(C(C)=O)c2C)c1	20%	42.5% (active)	6.19%	42.8% (active)
CC1CCN(Cc2c(C(=O)N/N=C/c3ccccc3O)nnn2-c2nonc2N)CC1	57.7% (active)	41.1% (active)	64.4% (active)	56.8% (active)
COc1ccc(/C=C2\N=C(C(C)(C)C)OC2=O)c(OC)c1	9.73%	19.2%	10%	3.16%
CC1(C)CCSC(/C=C/c2ccccc2)=N1	62.4% (active)	45.5% (active)	46.1%	39.8% (active)
